GLA inh pH 4.5: alpha-galactosidase A (human) inhibition, pH 4.5 | P06280 | purified enzyme, 4-MU-alpha-Gal fluorescence, pH 4.5 | activity change, negative = inhibition, % at 105 µM | 230,000 tested, under 10 active;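 further: 0% = full activity with enzyme and -100% = basal without enzyme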
Target sequence (P06280 whole entry, looked up): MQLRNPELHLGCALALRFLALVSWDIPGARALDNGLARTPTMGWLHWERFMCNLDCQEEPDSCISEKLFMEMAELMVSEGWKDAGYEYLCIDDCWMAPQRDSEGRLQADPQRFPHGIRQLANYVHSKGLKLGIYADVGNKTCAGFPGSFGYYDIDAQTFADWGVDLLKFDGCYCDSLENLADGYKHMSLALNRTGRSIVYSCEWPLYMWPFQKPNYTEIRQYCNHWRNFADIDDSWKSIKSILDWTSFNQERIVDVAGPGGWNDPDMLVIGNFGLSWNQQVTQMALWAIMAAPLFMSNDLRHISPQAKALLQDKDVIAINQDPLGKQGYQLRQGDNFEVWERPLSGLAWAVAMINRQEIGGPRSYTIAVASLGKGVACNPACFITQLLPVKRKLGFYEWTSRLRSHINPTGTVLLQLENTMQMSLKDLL
HTT aggregate: reduces HttQ103-GFP aggregates in PC12 cells | PC12 HttQ103-GFP aggregates, Acumen cytometry, 40 h | Potency, µM (top dose mostly 46.1 µM), for inactives: top-dose activity change, negative = inhibition, actives largely listed as inhibitors | hit rate 1.1% among 220,000 | AID 1688; further: potency means the concentration at half of the fitted maximal effect; on the % scale 0 is the no-effect control and ±100 the full control effect; nearly all actives have a fitted effect of over 60% in size
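PC12/HTTQ103-GFP, ecdysone-inducible; teb 100 nM; cpd qHTS titration; GFP aggregates read on laser cytometer, Ex 488/Em 500-530 nm.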
GLA spleen mod: alpha-galactosidase A (human) modulation | hit rate 0.008% among 240,000 | Potency, µM (top dose mostly 80 µM), for inactives: at the highest dose activity change, negative = inhibition, usual class: inhibitors | human spleen homogenate, 4MU-alpha-Gal fluorescence, 40 min;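 further: potency means the concentration at half of the fitted maximal effect; 0% = enzyme with vehicle and -100% = no enzyme basal signal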
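qHTS titration in buffer at pH 5.0. Alpha-galactosidase activity in spleen homogenate was measured via 4-methylumbelliferone release from 1 mM fluorogenic substrate after 40 min at 37C and a pH 10 stop. AC50 came from Hill fits of control-normalized data.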
HTT cytoprotect: cytoprotection in Huntington HTT-Q103 PC12 cell model | Potency, µM (highest dose often 56.4 µM), for inactives: cytoprotection (ATP increase), actives largely listed as activators | PC12 HTT-Q103 induced, cytoprotection, ATP luminescence, 40 h | hit rate 0.14% among 230,000 | AID 1471; further: potency means the concentration at half of the fitted maximal effect; % of control where 0% means no effect; nearly all actives have a fitted effect of over 45% in size
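PC12 cells with ecdysone-inducible HTT exon 1 Q103-GFP, induced with 100 nM tebufenozide and co-treated with library compounds in a dose series (1536-well, 1500 cells/well). Cytoprotection read as ATP content by ATPlite luminescence.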
Active calls of the source: *; ? = inconclusive; . = not tested or not shown; [ ] = another dose, or the depositor's remark. The list is not random: actives were taken first. Their share in the collection is about 1.2%. The call rests on the fitted dose curve; in most records, active means well fitted curve in the direction sought with a large enough effect; inconclusive means small, poorly fitted or top-dose-only effect, or another doubt; inactive means no such curve, though single readings can be large; an effect the other way counts as inactive or inconclusive.

SMILES | GLA inh pH 4.5 | HTT aggregate | GLA spleen mod | HTT cytoprotect
COc1ccc(C(=O)c2c(C(F)(F)F)oc3c2C(=O)c2ccccc2C3=O)cc1 | -5 | 3.2µM* | -5% | -85%
O=C(C1CCN(S(=O)(=O)c2cccnc2)CC1)N1CCN(c2ccccc2Cl)CC1 | 7 | -27% | 9% | 4%
Cc1ccccc1Nc1oc(-c2ccccc2)nc1-c1cccc2ccccc12 | -4 | . | -9% | 14%
Cc1ccc2c(c1)[nH]c1c(N3CCN(Cc4ccccc4)CC3)ncnc12 | -19 | 7.1µM* | 8% | -85%[0.074 µM]
CCOc1ccccc1-c1nnc2n1N=C(c1ccc(OC)c(OC)c1)CS2 | . | . | -6% | .
CN(C)c1ccc(N=Nc2ccccc2C(=O)OCC(=O)NC2CCCC2)cc1 | -12 | 6.3µM* | 3% | -20%[10 µM]
Cn1c(=O)oc2cc(S(=O)(=O)N3CCCC(C(=O)N4CC=C(c5ccccc5)CC4)C3)ccc21 (configuration not stated) | 0 | 11µM* | 8% | -24%
NC(=O)N/N=C/c1c(Sc2nnnn2-c2ccccc2)nc2ccccn2c1=O | -3 | 12%[9.22 µM] | -12% | 4.5µM*
CCCCn1c(=O)[nH]c2ccccc21 | -6 | 2% | -3% | -3%
O=c1c(O)c(-c2ccc(O)c(O)c2)oc2c(OC[C@H]3O[C@@H](O)[C@@H](O)[C@H](O)[C@@H]3O)c(O)cc(O)c12 | . | . | . | 0%
O=C(N/N=C/c1cc(Br)ccc1O)c1ccccc1Cl | 3 | 4µM* | -2% | .
O=C(O)CNC(=O)c1ccc(CO)o1 | . | . | 9% | -50%
COc1cc2c(cc1O)CCC1C2CC[C@]2(C)[C@@H](O)CC[C@@H]12 (some centres not stated) | -5 | . | -10% | .
CCCCCCCCCCCCCCC[C@@H](O)[C@H](CO)NC(C)=O | 0 | . | 9% | -10%
O=C1CC(SCc2nc3ccccc3[nH]2)C(=O)N1c1ccc(F)c(Cl)c1 (configuration not stated) | -3 | -9%[9.22 µM] | -5% | 16%
COc1cccc(-c2cncnc2NCc2ccccc2)c1 | -2 | . | 4% | -37%
COc1ccc(OCCSc2ncnc3nc[nH]c23)cc1 | -1 | -33% | -4% | -31%
CC[C@H](C)[C@H](NC(=O)[C@H](CCC(=O)O)NC(=O)CNC(=O)[C@H](CCCCN)NC(=O)[C@H](CCC(=O)O)NC(=O)[C@H](CCSC)NC(=O)[C@H](CCSC)NC(=O)[C@H](CCSC)NC(=O)[C@H](CCC(=O)O)NC(=O)CNC(=O)[C@H](CO)NC(=O)[C@H](CO)NC(=O)[C@H](CO)NC(=O)[C@@H](N)CC(N)=O)C(=O)N[C@@H](CCCCN)C(=O)O | . | . | 8% | .
CCOC(=O)/C(=N/Nc1ccc(Cl)cc1)Sc1nnnn1-c1ccc(C)cc1 | 3 | 2.5µM* | 2% | 5%[10 µM]
CC(=C/c1ccccc1)/C=N/n1c(-c2ccncc2)n[nH]c1=S | -1 | 2µM* | 3% | -44%
Cc1nn(C)c(C)c1CN(C)S(=O)(=O)c1ccc2ccccc2c1 | -7 | 7.9µM* | -4% | ?
CCc1ccc(/C=C2\SC(=S)N(CCC(=O)N3CCN(C)CC3)C2=O)cc1 | . | 12% | 11% | 18µM*
Cc1nn(-c2ccccc2)c(Cl)c1CN(C(=O)CCl)c1cccc2ccccc12 | -2 | 13µM* | 0% | 26%[1.9 µM]
CC(=O)OC1C=C[C@@H](OC(C)=O)C1 (some centres not stated) | . | . | -6% | .
COC(=O)NC(CC(C)=O)c1ccco1 (configuration not stated) | . | . | 17%[17.5 µM] | -2%[10 µM]
SMILES | GLA inh pH 4.5 | HTT aggregate | GLA spleen mod | HTT cytoprotect
CCCCCCCCCCCC | . | . | -1% | .
CC(C)=NO[C@@H](C)c1cc(-c2c(C)cc(C)cc2C)no1 | . | . | 5%[17.5 µM] | 1%[10 µM]
COc1ccc(CCNc2c(C)c(C)nc3ncnn23)cc1 | 2 | ? | 6% | -54%[10 µM]
Cc1ccc(CNC(=O)C2CCCN(S(=O)(=O)c3cccnc3)C2)cc1 (configuration not stated) | 1 | -22% | -24% | 7%
O=C1N/C(=C/c2ccc(N3CCOCC3)o2)C(=O)N1c1ccccc1 | -14 | ? | 3% | -14%[0.074 µM]
Cc1ccccc1C(=O)N/N=C/c1ccc([N+](=O)[O-])s1 | -5 | 25µM* | -8% | -58%
CN(Cc1cccs1)c1ncnc2sccc12 | 14 | 3.2µM* | -4% | 1%[10 µM]
COc1cccc(CC2(CO)CCCN(S(=O)(=O)N(C)C)C2)c1 (configuration not stated) | 5 | 4%[9.22 µM] | 5% | 4%[10 µM]
Cc1ccc(-n2c(-c3ccc(Cl)cc3)c[n+]3c2CCC3)cc1 | 3 | -21%[9.22 µM] | 0% | -6%[10 µM]
CCOc1ccc(Br)cc1/C(C)=N\NC1=NCCN1 | 3 | 13µM* | 0% | -8%
CC(=O)N1CCN(c2nc(-c3ccco3)c3c(c2C#N)CC(C)(C)SC3)CC1 | 1 | 13µM* | 12% | -52%
NC(Cc1c[nH]c2ccccc12)C(=O)O (configuration not stated) | 2 | . | 4% | .
CC(=O)Nc1ccc(NC2=C/C(=N/S(=O)(=O)c3cccs3)c3ccccc3C2=O)cc1 | -20 | 5.6µM* | -3% | .
Brc1ccc(N/N=C(/N=Nc2nn[nH]n2)c2ccccc2)cc1 | -8 | 7.1µM* | -3% | -131%
Cc1ccc(C(c2nnnn2C2CCCCC2)N(C)C2CCCCC2)cc1 (configuration not stated) | -6 | 11µM* | -16% | 1%
